Measurements: ChEMBL document CHEMBL3988442, “University of Dundee, Small-Polar-MMV Screening Library” (2021)

biological target: T1, Arginase-2, mitochondrial (Homo sapiens) (UniProt P78540); assay: in vitro enzyme assay to detect the production of urea directly proportional to the activity of Arginase II; type: functional; design: scale not given: in the data most compounds retested in dose-response had high values; settings: 33.3 µM
T1 sequence (whole entry): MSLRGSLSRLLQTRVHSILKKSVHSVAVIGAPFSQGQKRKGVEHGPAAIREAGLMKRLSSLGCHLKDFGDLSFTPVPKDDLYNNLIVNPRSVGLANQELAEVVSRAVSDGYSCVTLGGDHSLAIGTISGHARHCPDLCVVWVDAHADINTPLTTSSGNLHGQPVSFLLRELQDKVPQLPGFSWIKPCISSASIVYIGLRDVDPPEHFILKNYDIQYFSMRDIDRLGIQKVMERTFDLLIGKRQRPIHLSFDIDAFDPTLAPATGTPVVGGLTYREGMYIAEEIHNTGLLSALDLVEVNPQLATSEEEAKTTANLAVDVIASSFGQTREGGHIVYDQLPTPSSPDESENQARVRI

| SMILES | Percent Effect |
| --- | --- |
| COc1ccccc1CN1CCC2(CC1)CC(Oc1ccccn1)CO2 (stereo not given) | 132% |
| CC(C)Nc1nc(N2CCOCC2)nc2c1CN(CC(=O)N(C)C)CC2 | 1.17% |
| c1ccc(CCN2CCN(c3ccc4nncn4n3)CC2)nc1 | 3.56% |
| COc1cccc(CCNC(=O)CN2CCN(C)CC2C)c1 (stereo not given) | 3.51% |
| CC(=O)N1CCC(Oc2ccc(C#N)cn2)CC1 | 7.27% |
| COc1cccc(CCC(=O)N2CCCCC2Cn2cccn2)c1 (stereo not given) | 1.9% |
| Cc1scc(C(=O)N2CCC3(CC(=O)NC3=O)C2)c1-c1ccccc1 (stereo not given) | 2.86% |
| CCc1csc(C2CCCN(C(=O)c3ccc(OC)nn3)C2)n1 (stereo not given) | -0.356% |
| CN(C)S(=O)(=O)c1ccc(CN2CCCC2c2ccccc2)o1 (stereo not given) | 2.88% |
| Clc1cc(CN2CCCC2Cn2cncn2)c2ncccc2c1 (stereo not given) | -12.4% |
| C=C(C)CN(Cc1cccc(O)c1)C1CCC(O)CC1 (stereo not given) | -0.248% |
| CCn1c(N)nc2cc(C(=O)NCc3ccccc3Cl)cnc21 | 5.91% |
| CCOCC1CN(S(C)(=O)=O)Cc2cnn(C)c21 (stereo not given) | -43.9% |
| c1ccc(OC[C@]23COC[C@H]2CN(c2ncccn2)C3)nc1 | -59.3% |
| CCCC(=O)NCc1cc(Br)c(OC)c(OC)c1 | 15.6% |
| CCc1csc(C2CCCN(C(=O)c3ccnc(N(C)C)c3)C2)n1 (stereo not given) | -3.55% |
| Cc1ccsc1-c1nnc(C2CCN(Cc3ccc(F)cc3)CC2)o1 | -4.87% |
| CC(NC(N)=O)C(=O)N(C)CCCc1cc(-c2ccccc2)no1 (stereo not given) | -1.29% |
| Cc1cccc(C(=O)NCCCN2CCN(c3ccccc3)CC2)c1 | 5.81% |
| CC1CCCCN1CCNC(=O)c1ccn(-c2ccc(F)cc2)n1 (stereo not given) | -16% |

| SMILES | Percent Effect |
| --- | --- |
| Cc1noc(C)c1CN1CC2(CCN(C(=O)c3cscn3)CC2)CC1=O | -5.52% |
| O=C(NCc1ccccn1)NC1CCOc2ccccc21 (stereo not given) | 1.29% |
| COc1ccc(CN2C[C@@H](OCc3ccccn3)[C@H]3COC[C@H]32)cc1 | 6.05% |
| Cc1cnn(CC2CCCN2Cc2nc3ccccc3nc2C)c1 (stereo not given) | 1.47% |
| Cn1cc(C2CCCN2CCCc2nc(-c3cccs3)no2)cn1 (stereo not given) | -6.41% |
| O=C(Nc1cccc(OCc2ccc(F)cc2)c1)C1COCCO1 (stereo not given) | 1.04% |
| O=C(C1CCCc2[nH]ncc21)N1CCCCCC1 (stereo not given) | -1.24% |
| CN(C)S(=O)(=O)N1CCC(Oc2ccc(C#N)cn2)CC1 | -0.645% |
| O=C(c1cccc2cccnc12)N1CCCN(c2cccnn2)CC1 | 1.9% |
| CC(NC(=O)NCc1cccnc1N1CCCCC1)c1nccs1 (stereo not given) | -7.12% |
| CCS(=O)(=O)c1ccccc1N1CCC(NC(=O)NC2CCCC2)CC1 | -3.14% |
| Cc1nc(CN2CCN(CC(=O)Nc3c(C)cccc3C)CC2)no1 | 1.9% |
| Fc1ccc2c(c1)C(NCc1nnc3n1CCCCC3)CCCO2 (stereo not given) | 23.1% |
| Cc1cc(N2CCN(Cc3ccc(-c4cc[nH]n4)o3)CC2)cc(C)n1 | 10.9% |
| COc1cc(C)nc(N2CCN(C(=O)CCc3cscn3)CC2)n1 | 1.91% |
| O=C(NCC1CC1)[C@H]1CC[C@@H]2[C@@H](CCN2Cc2ccoc2)O1 | 3.23% |
| Cc1noc(C)c1C(=O)N(C)Cc1nc(-c2ccccn2)no1 | 4.69% |
| CNc1nc(CNC(=O)Nc2ccccc2-c2noc(C)n2)cs1 | -1.92% |
| Cc1nnc2n1CCN(C(=O)c1cc(Cl)c[nH]1)C2 | 1.92% |
| CCn1cc2c(n1)CN(CC1CC1)CC2COCC1CC1 (stereo not given) | -5.36% |

biological target: T2, Proteasome subunit beta (Trypanosoma cruzi) (UniProt O96673); assay: Trypanosoma cruzi proteasome chymotrypsin-like activity (TcProtChymo) assay.; type: functional; design: scale not given: in the data most compounds retested in dose-response had high values; settings: 9.37 µM
T2 sequence (whole entry): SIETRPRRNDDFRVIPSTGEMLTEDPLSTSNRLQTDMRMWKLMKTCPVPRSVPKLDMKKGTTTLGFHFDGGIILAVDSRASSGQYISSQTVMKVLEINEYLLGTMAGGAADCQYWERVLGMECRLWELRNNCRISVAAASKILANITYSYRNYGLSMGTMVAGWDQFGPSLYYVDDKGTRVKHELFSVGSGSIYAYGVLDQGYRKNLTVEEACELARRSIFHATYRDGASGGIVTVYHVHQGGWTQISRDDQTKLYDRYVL

| SMILES | Percent Effect |
| --- | --- |
| COc1ccccc1CN1CCC2(CC1)CC(Oc1ccccn1)CO2 (stereo not given) | 14.9% |
| CC(C)Nc1nc(N2CCOCC2)nc2c1CN(CC(=O)N(C)C)CC2 | -5.37% |
| c1ccc(CCN2CCN(c3ccc4nncn4n3)CC2)nc1 | 3.72% |
| COc1cccc(CCNC(=O)CN2CCN(C)CC2C)c1 (stereo not given) | 14.5% |
| CC(=O)N1CCC(Oc2ccc(C#N)cn2)CC1 | 4.44% |
| COc1cccc(CCC(=O)N2CCCCC2Cn2cccn2)c1 (stereo not given) | 3.31% |
| Cc1scc(C(=O)N2CCC3(CC(=O)NC3=O)C2)c1-c1ccccc1 (stereo not given) | 12.2% |
| CCc1csc(C2CCCN(C(=O)c3ccc(OC)nn3)C2)n1 (stereo not given) | 4.73% |
| CN(C)S(=O)(=O)c1ccc(CN2CCCC2c2ccccc2)o1 (stereo not given) | 5.33% |
| Clc1cc(CN2CCCC2Cn2cncn2)c2ncccc2c1 (stereo not given) | 3.95% |
| C=C(C)CN(Cc1cccc(O)c1)C1CCC(O)CC1 (stereo not given) | 6.44% |
| CCn1c(N)nc2cc(C(=O)NCc3ccccc3Cl)cnc21 | 14.9% |
| CCOCC1CN(S(C)(=O)=O)Cc2cnn(C)c21 (stereo not given) | 10.8% |
| c1ccc(OC[C@]23COC[C@H]2CN(c2ncccn2)C3)nc1 | 12.7% |
| CCCC(=O)NCc1cc(Br)c(OC)c(OC)c1 | 5.41% |
| CCc1csc(C2CCCN(C(=O)c3ccnc(N(C)C)c3)C2)n1 (stereo not given) | 7.77% |
| Cc1ccsc1-c1nnc(C2CCN(Cc3ccc(F)cc3)CC2)o1 | 10.8% |
| CC(NC(N)=O)C(=O)N(C)CCCc1cc(-c2ccccc2)no1 (stereo not given) | 9.34% |
| Cc1cccc(C(=O)NCCCN2CCN(c3ccccc3)CC2)c1 | 12.7% |
| CC1CCCCN1CCNC(=O)c1ccn(-c2ccc(F)cc2)n1 (stereo not given) | 18.9% |

| SMILES | Percent Effect |
| --- | --- |
| Cc1noc(C)c1CN1CC2(CCN(C(=O)c3cscn3)CC2)CC1=O | 14.1% |
| O=C(NCc1ccccn1)NC1CCOc2ccccc21 (stereo not given) | 9.52% |
| COc1ccc(CN2C[C@@H](OCc3ccccn3)[C@H]3COC[C@H]32)cc1 | 20.1% |
| Cc1cnn(CC2CCCN2Cc2nc3ccccc3nc2C)c1 (stereo not given) | 10.4% |
| Cn1cc(C2CCCN2CCCc2nc(-c3cccs3)no2)cn1 (stereo not given) | 7.03% |
| O=C(Nc1cccc(OCc2ccc(F)cc2)c1)C1COCCO1 (stereo not given) | 14.3% |
| O=C(C1CCCc2[nH]ncc21)N1CCCCCC1 (stereo not given) | 11.2% |
| CN(C)S(=O)(=O)N1CCC(Oc2ccc(C#N)cn2)CC1 | 17.2% |
| O=C(c1cccc2cccnc12)N1CCCN(c2cccnn2)CC1 | 10.8% |
| CC(NC(=O)NCc1cccnc1N1CCCCC1)c1nccs1 (stereo not given) | 1.01% |
| CCS(=O)(=O)c1ccccc1N1CCC(NC(=O)NC2CCCC2)CC1 | -1.62% |
| Cc1nc(CN2CCN(CC(=O)Nc3c(C)cccc3C)CC2)no1 | 15% |
| Fc1ccc2c(c1)C(NCc1nnc3n1CCCCC3)CCCO2 (stereo not given) | -1.12% |
| Cc1cc(N2CCN(Cc3ccc(-c4cc[nH]n4)o3)CC2)cc(C)n1 | 12.7% |
| COc1cc(C)nc(N2CCN(C(=O)CCc3cscn3)CC2)n1 | 11.4% |
| O=C(NCC1CC1)[C@H]1CC[C@@H]2[C@@H](CCN2Cc2ccoc2)O1 | 4.72% |
| Cc1noc(C)c1C(=O)N(C)Cc1nc(-c2ccccn2)no1 | 4.53% |
| CNc1nc(CNC(=O)Nc2ccccc2-c2noc(C)n2)cs1 | 3.01% |
| Cc1nnc2n1CCN(C(=O)c1cc(Cl)c[nH]1)C2 | 2.84% |
| CCn1cc2c(n1)CN(CC1CC1)CC2COCC1CC1 (stereo not given) | 9.25% |
